Laboratory results as given in PubChem BioAssay (NCI).
The panel holds about 79,000 compounds, 15% with a hit somewhere; the sample as a whole holds those more often. Cut-off read from the data, not from the text of the source: active = growth inhibition above about 70%; inactive = the rest.

Columns and labels:
[1] = NCI Yeast Anticancer Drug Screen. Data for the rad50 strain (AID 155);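 note: 0% = growth of vehicle-only cultures of the same strain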; conditions: S. cerevisiae rad50 strain growth inhibition; at 50.0 µM; stronger effect = higher value
Outline: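 Growth of the mutant yeast was measured after compound exposure and referenced to vehicle-treated cultures.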

[2] = NCI Yeast Anticancer Drug Screen. Data for the mec2-1 strain (AID 157); conditions: S. cerevisiae mec2-1 strain, at 50.0 µM, stronger effect = higher value
Outline: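 Mutant yeast (mec2-1) grown with compound; growth inhibition relative to vehicle control reported.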

[3] = NCI Yeast Anticancer Drug Screen. Data for the sgs1 mgt1 strain (AID 161);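 note: 0% = growth of cultures given vehicle only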; conditions: S. cerevisiae sgs1 mgt1 strain, at 50.0 µM, stronger effect = higher value
Outline: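 Yeast cells carrying a defined DNA-repair defect were exposed to test compounds. Growth inhibition was measured relative to vehicle-treated controls.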

[4] = NCI Yeast Anticancer Drug Screen. Data for the cln2 rad14 strain (AID 165);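 note: 0% = growth equal to vehicle treated cultures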; conditions: S. cerevisiae cln2 rad14 strain, at 50.0 µM, stronger effect = higher value
Outline: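 Readout is yeast growth inhibition versus vehicle-treated controls, using a strain with cln2 and rad14 alterations exposed to compound.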

[5] = NCI Yeast Anticancer Drug Screen. Data for the bub3 strain (AID 167); conditions: S. cerevisiae bub3 mutant strain, at 50.0 µM, stronger effect = higher value
Outline: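 Whole-cell yeast assay. The mutant strain was incubated with compounds, and growth inhibition was determined by comparison with vehicle-treated cells.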

[6] = NCI Yeast Anticancer Drug Screen. Data for the mlh1 rad18 strain (AID 175); conditions: S. cerevisiae mlh1 rad18 strain growth inhibition; at 50.0 µM; stronger effect = higher value
Outline: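 Genetically defined yeast (DNA repair-deficient) exposed to compounds; growth inhibition determined relative to vehicle.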

Measured: growth inhibition

COc1ccccc1OCC(O)CO (stereo unspecified)
inactive: [1] -8.3% | [2] -22.9% | [3] -14.8% | [4] 7.7% | [5] -10.9% | [6] 10.5%

C=C1CC(C)(Cn2cnc3c(N)ncnc32)OC1=O (stereo unspecified)
inactive: [1] 9% | [2] 10.6% | [3] 9.05% | [4] 20.1% | [5] 16.7% | [6] 21.1%

F[B-](F)(F)[NH2+]c1ccc(-c2ccc([NH2+][B-](F)(F)F)c(Cl)c2)cc1Cl
inactive: [1] 35.1% | [2] 8.15% | [3] 42.3% | [4] 38% | [5] 19.9% | [6] 10.7%

CCCC(=O)C(N)Cc1ccc(O)cc1 (stereo unspecified)
inactive: [1] -16.6% | [2] -10.3% | [3] 4.35% | [4] -9.35% | [5] -16.1% | [6] -1.7%

CC(C)CCOC(=O)c1ccc(C(C)C)cc1
inactive: [1] 7.65% | [2] 9.85% | [3] -0.35% | [4] -17.7% | [5] 46.6% | [6] 5.3%

O=C(/C=C/C=C/c1ccc2c(c1)OCO2)N1CCCCC1
inactive: [1] -1.5% | [2] -26.4% | [3] 12.1% | [4] -22.6% | [5] 5.45% | [6] -22.7%

CCOC(=O)Nc1nc2ccccc2n1CN1CCOCC1
inactive: [1] -32.1% | [2] -11.9% | [3] -18.9% | [4] -14.9% | [5] -5.35% | [6] -7.8%

N/N=C(\c1nc2ccc([N+](=O)[O-])cc2[nH]c1=O)C(O)c1ccc(Cl)c(Cl)c1 (stereo unspecified)
inactive: [1] 5.7% | [2] -6.65% | [3] -11.1% | [4] -12.7% | [5] 22.3% | [6] -6.6%

CCC(C(=O)NC1c2ccccc2Oc2ccccc21)c1ccccc1 (stereo unspecified)
inactive: [1] -0.85% | [2] -9.85% | [3] 0.55% | [4] -12.4% | [5] 4.5% | [6] -2.5%

O=C1c2ccccc2C(c2ccccc2)C1c1ccccc1 (stereo unspecified)
inactive: [1] 22.8% | [2] 15.9% | [3] 17.6% | [4] -16.6% | [5] 20.6% | [6] 0.8%

CCN(CC)CCOC(c1ccccc1)c1ccccc1
inactive: [1] 3.8% | [2] -9.75% | [3] -1.2% | [4] -10.8% | [5] -0.05% | [6] -11.8%

Cc1ccc(Cl)cc1NC(=O)Oc1ccc(Cl)cc1C
inactive: [1] 23.2% | [2] 9.1% | [3] -7.8% | [4] 8.8% | [5] 15.7% | [6] 3.25%

CN1C(=O)C(O)(c2c3c(c(C4(O)C(=O)N(C)c5ccccc54)c4c2OCO4)OCO3)c2ccccc21 (stereo unspecified)
inactive: [1] 0.45% | [2] -0.6% | [3] -28.2% | [4] -7.35% | [5] -5.2% | [6] 8.95%

O=C1c2cccnc2-c2ncccc21
inactive: [1] 16.3% | [2] 0.55% | [3] -1.35% | [4] 9.8% | [5] 5.4% | [6] 24.1%

CC(=O)c1cc2ccccc2o1
inactive: [1] 17.6% | [2] 1.4% | [3] -4% | [4] 0.05% | [5] -6.7% | [6] 4.6%

Nc1cccc(N2N=C(C(=O)O)CC2=O)c1
inactive: [1] -7% | [2] -19.8% | [3] -40.9% | [4] -12.7% | [5] -2.7% | [6] -15.6%

C/C(C(=O)O)=C(\C)c1ccccc1
inactive: [1] -0.7% | [2] -0.75% | [3] -0.9% | [4] -15.6% | [5] 2.1% | [6] 5.2%

NC(=O)c1cnn(CCO)c1N
inactive: [1] 0.2% | [2] -3.35% | [3] 2.55% | [4] -15.6% | [5] 2.85% | [6] 12.6%

ClCCOC(c1ccc(Cl)cc1)c1ccc(Cl)cc1
inactive: [1] -1.6% | [2] 3.5% | [3] -4.55% | [4] -12.9% | [5] 0.45% | [6] 19.8%

CCCCCCCCCCCCCCCCOc1ccc(C2=NCC(C)S2)c(C)c1 (stereo unspecified)
inactive: [1] 3.6% | [2] 2.6% | [3] 12.1% | [4] 45.7% | [5] -1.6% | [6] 38.1%

Cc1nn(C)c(C#N)c1[N+](=O)[O-]
inactive: [1] -7.05% | [2] -30.3% | [3] -36.3% | [4] 4.4% | [5] -16.2% | [6] 0.8%
